The results in this text go back to ChEMBL document CHEMBL1157539, “Thousands of chemical starting points for antimalarial lead identification” (Nature, 2010).

This assay has as its system Plasmodium falciparum. Nature of the assay: GSK_TCMDC: Inhibition of Plasmodium falciparum 3D7 in whole red blood cells, using parasite LDH activity as an index of growth. Test compounds present at 2uM. Type of assay: functional.
A word on the Inhibition: it is the share of the control response that was lost under treatment. Molecule `CN1CCN(c2cc(-c3cccc(C(F)(F)F)c3)nc(-c3ccncc3)n2)CC1` registered an Inhibition of 100%.
Take `O=C(Nc1ccc(OC2CCN(Cc3ccccc3)CC2)c(Cl)c1)c1ccsc1.O=C(O)C(F)(F)F`: the Inhibition amounted to 87%.
In the case of `CN1CCN(Cc2ccc(OCc3cccc(COc4ccc(CN5CCN(C)CC5)cc4I)c3)c(I)c2)CC1.Cl`, the Inhibition stood at 92%.
`CCOC(=O)N1CCN(CCCCNc2c3ccc(Cl)cc3nc3ccc(OC)cc23)CC1.Cl`: the Inhibition stood at 100%.
Next, `Cc1cccc2nc(-c3ccc(-c4cccc(CNCCCNS(C)(=O)=O)c4)cc3)[nH]c12.O=C(O)C(F)(F)F`: 99%; `COc1ccc2nc(N3CCNCC3)nc(NCCCc3ccccc3)c2c1.Cl`: 100%.
Turning to `N#Cc1ccc(C(=O)NC2CCN(CCCCCNC(=O)/C=C/c3ccc(Cl)c(Cl)c3)CC2)cc1`, the Inhibition was 98%.
The molecule `O=C(Cc1ccc(Cl)cc1)NC1CCN(c2ccnc3cc(Cl)ccc23)C1.O=C(O)C(F)(F)F` (stereo not given) came in with an Inhibition of 82%.
`Cc1nn(-c2cccc(C(F)(F)F)c2)c2sc(C(=O)NC3CCN(C(C)C)CC3)cc12` registered an Inhibition of 94%.
For the molecule `Cc1ccccc1C1CCN(c2ncc(C(=O)NC3CC3)cc2Cl)CC1.O=C(O)C(F)(F)F`, the Inhibition worked out at 96%.
`CCN(CC)CCN(Cc1ccc(-c2ccc(C(F)(F)F)cc2)cc1)C(=O)Cn1cc(Cc2cnn(C)c2)c(=O)nc1/C=C/c1ccc(F)cc1.O=C(O)C(O)C(O)C(=O)O`: the Inhibition stood at 96%.
With `Cc1cc(N2CC=CCC2)nc(NC(=N)Nc2ccc(Br)cc2)n1`, the Inhibition turned out to be 98%.
`CN1CCN(c2ccc(Nc3ccnc4ccc(-c5ccccc5)cc34)cc2)CC1` had an Inhibition of 100%.
Under `Cc1cc(-c2ccc(CNC3CCN(C)CC3)cc2)ccc1S(=O)(=O)NCc1ccccc1.O=C(O)C(F)(F)F` stands 100%; under `O=C(Nc1cccc(-c2nc3ccccc3[nH]2)c1)c1cccc(NC(=O)c2ccco2)c1`, 91%; under `Cc1ccc(C(=O)Nc2ccc(Nc3ccnc4cc(-c5ccccn5)ccc34)cc2O)cc1.Cl`, 100%.
The molecule `COc1cc(OC)c2c(C)cc(NCCCN3CCOCC3)nc2c1` yielded an Inhibition of 99%.
Take `CS(=O)(=O)CCCNCc1ccc(-c2cc3c(Nc4ccc(OCc5ccccc5)cc4)ncnc3cn2)o1`: the Inhibition worked out at 87%.
For the molecule `O=[N+]([O-])c1cccc(NC(=S)N2CCCN(Cc3ccc(F)cc3F)CC2)c1`, the Inhibition was found to be 99%.
Molecule `CC(C)Nc1cc(C(=O)N[C@@H](Cc2ccccc2)[C@H](O)CNC(C)(C)c2cccc(C(F)(F)F)c2)cc(N2CCCCS2(=O)=O)c1.O=CO` came in with an Inhibition of 98%.
As for `COc1ccc(CNCc2ccc(-c3cccc(-c4nc5cccc(C)c5[nH]4)c3)cc2)cc1.O=C(O)C(F)(F)F`, the Inhibition stood at 100%.
`Cc1cc(NCCCN2CCCC2=O)n2c(nc3ccccc32)c1C#N` returned an Inhibition of 93%.
`Cc1ccccc1C1CCN(c2ccc(C(=O)Nc3ccc(F)cc3)cn2)CC1.O=C(O)C(F)(F)F` returned an Inhibition of 96%.
`Cc1ccccc1N1CCN(c2ccc(C(=O)NC3CC3)cn2)CC1.O=C(O)C(F)(F)F`: the Inhibition was 96%.
Consider `CC(C)(C)c1ccc(S(=O)(=O)Nc2ccccc2Cn2nc(N3CCNCC3)ccc2=O)cc1.O=C(O)C(F)(F)F`, for which the Inhibition was 98%.
The molecule `Cc1[nH]c(C)c(-c2ccc(OCc3cc(F)cc(F)c3)nc2)c(=O)c1Br` registered an Inhibition of 98%.
Under `COc1cc(CN2CCC(N3CCc4cc(NC(=O)c5cc(C)on5)ccc43)C2)ccc1F` (stereo not given) stands 91%.
Under `N#Cc1ccc(N(CCOC(=O)c2ccc(Br)s2)Cc2ccccc2C(F)(F)F)cc1C(F)(F)F` stands 82%.
For `O=C(Nc1ccc(Cl)c(C(F)(F)F)c1)NC1CCN(CCCCCNC(=O)C2CC2c2ccc(Cl)c(Cl)c2)CC1` (stereo not given), the Inhibition came out at 100%.
`CN1CCN(S(=O)(=O)c2cccc(Nc3nccc(N(C)c4ccc5c(c4)nc(NC(=O)c4cccs4)n5C)n3)c2)CC1`: the Inhibition is 99%.
In turn, `C#CCNC(=O)c1ccc(-c2ccnc(Nc3cccc(CCCN4CCOCC4)c3)n2)s1` displayed an Inhibition of 82%.
In the case of `Cc1cccc2nc(-c3ccc(-c4cccc(CN5CCN(c6ccncc6)CC5)c4)cc3)[nH]c12.O=C(O)C(F)(F)F`, the Inhibition is 100%.
In turn, `C=CCNc1cc(-c2ccccn2)nc(-c2ccccn2)n1` showed an Inhibition of 94%.
Regarding `O=C(Nc1ccc(-c2ccccc2)cc1)Nc1cccc(OCCN2CCCC2)c1.O=C(O)C(F)(F)F`, the Inhibition turned out to be 94%.
With `Br.Cn1c(=N)n(CC(=O)OCc2ccc(OCc3ccccc3)cc2)c2ccccc21`, the Inhibition is reported as 100%.
`O=C(Nc1cccc(-c2cccc(-c3nc4cc(C(F)(F)F)ccc4[nH]3)c2)c1)c1cccnc1Cl` gave an Inhibition of 95%.
Next, `COc1ccc2ncc(F)c(CCN3CCC[C@H](CNCc4ccc5c(n4)NC(=O)CS5)C3)c2n1.Cl`: 96%; `Cc1cc(N[C@@H](Cc2ccccc2)C(=O)NCc2cccc(F)c2)nc(NCCc2ccc(F)cc2)n1.O=C(O)C(F)(F)F`: 99%.
The molecule `CCNc1cc(C(=O)NC(Cc2ccccc2)C(O)CNC2CCSCC2)cc(N2CCCC2=O)c1` (stereo not given) came in with an Inhibition of 99%.
`CC(=O)N(Cc1nc(-c2cc(Cl)c(Cl)s2)cs1)c1c(C)cccc1C` registered an Inhibition of 98%.
